Results as given in PubChem BioAssay (NCI).
Compounds without any hit were thinned out: in the full panel of roughly 79,000, 15% have a hit. Values without a mark were called inactive. Active and inactive are the calls of the source. No stated cut-off is given here; in the data, active means growth inhibition above about 70%; inactive means the rest.

Assay: NCI Yeast Anticancer Drug Screen. Data for the mec2-1 strain (AID 157)
Details: S. cerevisiae mec2-1 strain, at 50.0 µM, active compounds read high
Method in brief: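 Strain: mec2-1 (DNA repair/cell cycle alteration). Compound exposure, then growth measured; inhibition expressed relative to vehicle.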

Structure (SMILES) | growth inhibition
c1ccc2nc3ccccc3nc2c1 | 41.2%
O=C(NCCCl)Nc1c2ccccc2nc2ccccc12 | 41%
CC1=C2CCC3C(CCC4(C)C(C(C)CCCC(C)C)CCC34)C2(C)CCC1=O (configuration not stated) | 4.25%
Cc1cccc(Cl)c1NC(=O)/C=C/c1ccccc1 | -6.05%
O=C1/C(=C/c2ccc(Cl)cc2)CSC/C1=C\c1ccc(Cl)cc1 | 4%
CCOC(=O)c1c(N)sc2c1CCCCC2 | 45.4%
CC(C)NC(=O)O/N=C1\CCC2[C@@H]3CC=C4C[C@@H](OC(=O)NC(C)C)CC[C@]4(C)C3CC[C@]12C (some centres not stated) | 83% (active)
COc1ccc2c(c1)c(=O)c1c(NCCN(C)C)ccc3nnn2c31 | 14.4%
CCCC(=O)N(C(=O)CCC)C1=C(Cl)C(=O)c2ccccc2C1=O | 83.1% (active)
CN(C)C1C=CCC(c2ccccc2)C1[N+](=O)[O-] (configuration not stated) | 96.9% (active)
CC(=O)NC1C(=O)CC(c2ccccc2)N(C)C1c1ccccc1 (configuration not stated) | 6.55%
CCCCC#CCCOC(=O)C#CCCCC | 28.2%
CC1C[C@]2(C)C(=S)Nc3ccccc3[C@@H]2Nc2ccccc21 (some centres not stated) | 17.9%
O=[N+]([O-])/C=C/c1c[nH]c2c1ccc1ccccc12 | 84.7% (active)
CCC[CH2][Sn]([S][Sn]([CH2]CCC)([c]1ccccc1)[c]1ccccc1)([c]1ccccc1)[c]1ccccc1 | 99.5% (active)
CCN(CC)CCCCNc1ccc(Cl)cc1 | 39.1%
C[n+]1c(/C=C\c2ccccc2)sc2ccccc21 | 82.3% (active)
